# Screening results: PubChem BioAssay, ICCB-Longwood Screening Facility, Harvard Medical School
# MgrA-DNA mod: S. aureus MgrA activity modulators, primary screen, biochemical, S. aureus Newman, fluorescence polarization. AID 602314, 2012. inhibition, % (concentration not given with the values). MgrA-DNA binding. 84,000 compounds, 0.13% hits; in the data active = inhibition above about 30%, passing the limit was not always enough;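 note: 0% = protein plus DNA without compound and 100% = DNA alone without protein; higher means less MgrA bound to DNA so lower polarization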
# Numbers without * were called inactive. Many of the other results were omitted from the sample, so hits are more common in it than they were.
SMILES,MgrA-DNA mod
CC(O)C1CCC2C3CCC4=CC(=O)CCC4(C)C3CCC12C (stereo not given),-1
CC(C)(Br)C(=O)Nc1nccs1,-1
CCCN1CC2(COC)CC[C@H](OC)[C@@]34CC[C@H](COC)[C@@H](O)C[C@@](C)(O)C(O)([C@@H](OC)[C@H]23)[C@H]14,-2
O=C1NC(=O)N(c2ccccc2)C(=O)/C1=C/c1ccco1,17
CN1CCc2c(C#N)c(N)n(N)c(=S)c2C1,161*
CCN1C(=O)NC(=O)/C(=C\c2cn(CC(=O)N3CCCCC3C)c3ccccc23)C1=O (stereo not given),15
CN(C)C(=O)Oc1cc(CSC(C)(C)C)nc(-c2cccs2)n1,1
CN(CC1CC=CCC1)CC(O)c1ccccc1 (stereo not given),-2
O=[N+]([O-])c1ccc(N2CCCCC2)c2nonc12,16
CCOC(=O)C1CCN(/C=C2/C(=O)NC(=O)N(Cc3ccco3)C2=O)CC1,29*
